High-throughput results deposited in PubChem BioAssay by National Center for Advancing Translational Sciences (NCATS).
Cruzain noTriton: qHTS Assay for Promiscuous and Specific Inhibitors of Cruzain (without detergent); purified cruzain, Z-FR-AMC fluorescence, no detergent; Potency, µM, actives largely listed as inhibitors; 200,000 compounds, 2.3% hits; AID 1476, 2009; further: nearly all actives have a fitted effect of over 40% in size
Target sequence (P25779 123-467 limits assumed): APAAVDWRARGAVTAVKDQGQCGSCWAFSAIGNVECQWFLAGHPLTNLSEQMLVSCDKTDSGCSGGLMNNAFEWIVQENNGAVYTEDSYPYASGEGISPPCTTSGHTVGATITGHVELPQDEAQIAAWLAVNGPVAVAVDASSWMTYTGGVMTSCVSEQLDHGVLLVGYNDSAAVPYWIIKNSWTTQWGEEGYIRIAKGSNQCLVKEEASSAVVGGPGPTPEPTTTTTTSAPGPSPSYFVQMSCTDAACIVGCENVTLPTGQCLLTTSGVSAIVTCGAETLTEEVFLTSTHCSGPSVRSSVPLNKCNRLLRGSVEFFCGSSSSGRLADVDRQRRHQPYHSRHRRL
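Purified cruzain at 1.5 nM, pre-incubated 15 min with compound at room temperature in 100 mM sodium acetate pH 5.5, 5 mM DTT, 0.00005% Triton X-100. Reaction started with 2 uM Z-FR-AMC; AMC fluorescence increase over 60 s gives rate.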
Cruzain inh Det: qHTS Assay for Promiscuous and Specific Inhibitors of Cruzain (with detergent). Cruzipain (Trypanosoma cruzi), P25779. purified cruzain, Z-FR-AMC fluorescence, 0.01% Triton. Potency, µM, hits mostly inhibitors. 200,000 compounds, 0.43% hits. AID 1478, 2009; further: nearly all actives have a fitted effect of over 40% in size
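Sodium acetate buffer (100 mM, pH 5.5) containing 5 mM DTT and 0.01% Triton X-100 hosted 1.5 nM cruzain and test compound for 15 min at room temperature. Cleavage of 2 uM Z-FR-AMC was then tracked by fluorescence.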
Of the large screens only hits and unclear results are named; the others gave an inactive call. Shown are actives, neighbours in structure and some others; about 2.5% of the full set was active somewhere. The call rests on the fitted dose curve; in most records, active means well fitted curve in the direction sought with a large enough effect; inconclusive means small, poorly fitted or top-dose-only effect, or another doubt; inactive means no such curve, though single readings can be large; an effect the other way counts as inactive or inconclusive.

CCCCN(C(=O)C1CCC(CNS(=O)(=O)c2cccc3nsnc23)CC1)c1ccccc1 (stereo unspecified)	none
Cc1ccc(N=Cc2c(O)n(-c3cc(Cl)ccc3N3CCOCC3)c(=O)c3ccccc23)cc1C	Cruzain noTriton 6.3µM
Clc1ccc(Oc2ncnc3oc(-c4ccccc4)cc23)cc1	Cruzain noTriton 20µM
COc1ccc(Cl)cc1NC(=O)CN1C(=O)CSc2ccc(S(=O)(=O)N3CCCC3)cc21	none
CCOC(=O)N1CCC(NC(=O)c2ccc3c(c2)N(Cc2ccccc2)C(=O)c2ccccc2S3(=O)=O)CC1	Cruzain noTriton inconclusive
CN1CCN(c2ccnc(-c3ccc(N(C)C)cc3)n2)CC1	none
COc1ccc(-c2nnc(CSc3nc4ccccc4c(=O)n3C)o2)cc1OC	Cruzain noTriton inconclusive
COc1cc(Nc2nc3c(S(=O)(=O)c4ccc(C)c(C)c4)nnn3c3ccsc23)cc(OC)c1	none
CCOc1ccccc1N(CC)C(=O)c1cc2c(=O)[nH]c3ccc(C)cc3c2s1	none
CCc1ccc(OCCCSc2nc(-c3ccc(C(C)(C)C)cc3)nc3cc(=O)[nH]n23)cc1	Cruzain noTriton 6.3µM
Cc1ccc(C)c(CN2C(=O)c3ccccc3S(=O)(=O)c3ccc(C(=O)Nc4cc(F)ccc4F)cc32)c1	Cruzain noTriton 15.8µM
CCN1CCc2c(sc(NC(=S)NC(=O)c3ccccc3)c2C#N)C1	none
O=C1C(Cl)=C(N2CCOCC2)C(=O)N1c1ccccc1Cl	Cruzain inh Det inconclusive
N#Cc1ccc(Oc2ccc(-c3nc4ccccc4nc3-c3ccccc3)cc2)cc1C#N	Cruzain noTriton inconclusive
Fc1ccccc1OCc1nc(-c2ccc(-n3cccc3)cc2)no1	none
CCS(=O)(=O)N1Cc2ccccc2CC1C(=O)Nc1ccc(C)cc1 (stereo unspecified)	Cruzain noTriton inconclusive
COc1ccc(/C=N/Nc2ccc([N+](=O)[O-])cc2)cc1Cn1cc([N+](=O)[O-])cn1	Cruzain noTriton 20µM
COc1ccccc1/C=C/c1nc(C#N)c(NCCc2ccccc2)o1	Cruzain noTriton 15.8µM
Cc1c(Cl)cccc1NC(=O)Nc1c[nH]c(=O)[nH]c1=O	Cruzain noTriton 20µM
CCCCn1c(=O)nc2n(-c3ccc(Br)cc3)c3ccccc3cc-2c1=O	none
CC1=CC(C)(C)n2c(O)c(N=NC(N)=S)c3c(C)ccc1c32	Cruzain noTriton 20µM, Cruzain inh Det inconclusive
Cc1nnc(SCC(=O)N2c3ccccc3CC2C)s1 (stereo unspecified)	none
O=C(Nc1cccc(-c2nc3cccnc3s2)c1)C1c2ccccc2Oc2ccccc21	Cruzain noTriton 20µM
Cc1c(C(=O)NCC2COc3ccccc3O2)oc2ccc(S(=O)(=O)N3CCOCC3)cc12 (stereo unspecified)	none
O=C(Nc1ccc2c(c1)OCO2)C1CCN(S(=O)(=O)c2cccs2)CC1	Cruzain noTriton inconclusive
Cc1ccc(Cl)cc1N1CCN(S(=O)(=O)c2cccc(S(=O)(=O)N3CCCC3)c2)CC1	Cruzain noTriton inconclusive
Cc1ccc(-n2ncc3c(NCc4ccccc4)ncnc32)cc1	none
COc1cccc(CNCCSc2nnnn2-c2ccccc2)c1OC	none
CN(C)C[C@H]1CCC2=C(C1=O)C(c1ccc(Cl)c(Cl)c1)C1=C(CC[C@H](CN(C)C)C1=O)O2	none
c1ccc(Oc2nc(NC3CCCCC3)c3[nH]cnc3n2)cc1	none
CCOC(=O)N1CCC(NC(=O)c2ccc3c(c2)N(Cc2ccc(F)cc2)C(=O)c2ccccc2S3(=O)=O)CC1	Cruzain noTriton inconclusive
O=C(c1cccc(N2C(=O)C3CC=CCC3C2=O)c1)N1CCCCCC1 (stereo unspecified)	none
O=C(NCc1ccc(Cl)cc1)C1CCN(S(=O)(=O)c2cc([N+](=O)[O-])ccc2Cl)CC1	none
CCN(CC)C(=O)CSc1nnc([C@@H](N)Cc2ccccc2)o1	Cruzain noTriton 25µM, Cruzain inh Det 25µM
CCOc1ccccc1Nc1sc(C(=O)c2ccccc2)c(N)c1C(=O)Nc1ccccc1	Cruzain noTriton inconclusive
CCOC(=O)N1CCc2c(sc(NCc3cccc(F)c3)c2C(=O)Nc2ccc(OC)cc2OC)C1	Cruzain noTriton inconclusive
COc1ccc(-c2cc(=O)n(-c3ccc([N+](=O)[O-])cc3)[nH]2)cc1	Cruzain noTriton inconclusive
CCOc1c(Cl)cc(CNc2ccc3[nH]c(=O)[nH]c3c2)cc1OC	none
CC(C)(C)NC(=O)[C@@H]1C[C@H]2CCCC[C@@H]2CN1C[C@H](O)[C@H](Cc1ccccc1)NC(=O)[C@@H](CC(N)=O)NC(=O)c1ccc2ccccc2n1	none
Nc1nc(N)c2nn(-c3ccc(C(=O)O)cc3)nc2n1	none
O=C(Nc1cccc(Cl)c1)c1ccc2nc(Cc3ccccc3)oc2c1	none
O=C(CSc1nc2ccccc2[nH]1)Nc1ccccc1F	none
CN1c2ccccc2-c2nc(SCC(=O)Nc3ccccc3)ncc2S1(=O)=O	none
O=S(=O)(NCC(c1ccco1)N1CCN(c2ccccc2)CC1)c1ccccc1 (stereo unspecified)	none
COc1ccc(CCNC(=O)c2cc(Nc3cc(C)cc(C)c3)nc3ccccc23)cc1OC	Cruzain noTriton inconclusive
O=C(Cn1cnc2sc(-c3ccccc3)cc2c1=O)NCCc1ccccc1	none
O=C1/C(=C/c2ccc([N+](=O)[O-])cc2)C=C(c2ccccc2)N1c1ccc(O)cc1	Cruzain noTriton inconclusive
COC(=O)c1ccc(CSc2nnc(NC(=O)c3cc4c(s3)CCCC4)s2)cc1	Cruzain noTriton 6.3µM
CCc1ccc(CNC(=O)c2ccc(NC(=O)N3CCCCc4ccccc43)cc2)cc1	none
CCN(CC)c1ccc(/C=C(/C#N)c2nc3ccc(C)cc3[nH]2)c(OC(C)C)c1	Cruzain noTriton 25µM
COc1ccccc1N(C(=O)c1cncc(Br)c1)c1nc(-c2ccc(C)cc2)cs1	Cruzain noTriton 13µM
Nc1ncnc2c1nc(Sc1ccc(Cl)cc1)n2[C@H]1O[C@@H]2COP(=O)(O)O[C@H]2[C@@H]1O	none
CCOc1ccc(-c2nn(-c3ccccc3)cc2/C=C2\SC(=S)N(Cc3ccco3)C2=O)cc1	Cruzain noTriton 10µM
CCOc1ccc(OCC)c(NS(=O)(=O)c2c(C(=O)N3CCC(C)CC3)c(C)n(C)c2C)c1	Cruzain noTriton inconclusive
COc1cc(NC(=O)C2=CC(c3ccc(F)cc3)=NS(=O)(=O)N2C)cc(OC)c1OC	none
N#Cc1ccc(CSc2nnc(NC(=O)C3CCCO3)s2)cc1 (stereo unspecified)	none
O=S(=O)(NCCc1cn2ccccc2n1)c1ccc(F)c(C(F)(F)F)c1	Cruzain inh Det 25.1µM
CCCCCCCCCCCCCCCC(=O)OCC(O)C1OC(=O)C(O)=C1O (stereo unspecified)	Cruzain noTriton inconclusive
CC1CCN(S(=O)(=O)c2ccc(S(=O)(=O)NCc3ccccc3)cc2)CC1	Cruzain noTriton 16µM
COC(=O)c1cc(NC(=O)c2ccc3c(c2)N(Cc2cccc(Cl)c2)C(=O)c2ccccc2S3=O)cc(C(=O)OC)c1 (stereo unspecified)	none
CCOc1ccc(C2=NC(c3cccs3)=Nc3ccc(C(C)C)cc3N2)cc1	Cruzain noTriton 3.16µM
Cc1cccc(NC(=O)CN2C(=O)N/C(=C/c3cc(C)n(C(C)C)c3C)C2=O)c1	none
COc1ccccc1[C@@H]1C(c2cccc(Cl)c2)=NN(c2ccc(Br)cc2)[C@H]1C(=O)N1CCOC1=O	Cruzain noTriton 8.9µM
Cc1cccc(OCc2nc(-c3ccc(-n4cccc4)cc3)no2)c1	Cruzain noTriton 20µM
